The full list was thinned out, with hits kept by preference.
Chlamy TAG – inducers of TAG accumulation in Chlamydomonas, primary screen, qHTS, Chlamydomonas reinhardtii; Nile Red fluorescence, 72 h; calls only at 10 µM (by protocol); actives 0.84% (n = 44,000); AID 1159537, 2015; call rule not given here;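 also: hits raise Nile Red signal meaning more stored TAG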
The depositor's hits bear a star.

`C/C=C(\C)CN(CC)CCN(C)C` gave Chlamy TAG inactive.
For Cc1ccccc1OCC(O)CN1CCN(CC(O)COc2ccccc2C)CC1 (configuration not stated) the results were Chlamy TAG inactive.
CN1CCN(Cc2ccc3c(c2)Cc2ccccc2-3)CC1 was read as Chlamy TAG active.
For C=CCn1c(SCC(=O)N(CC)CC)nc2sc(-c3ccccc3)cc2c1=O the results were Chlamy TAG inactive.
Cc1cc(Cl)c(OCCCN2CCN(C)CC2)c(Br)c1 was read as Chlamy TAG inactive.
`O=C(Nc1ccc(I)cc1)C1CCCO1` (configuration not stated) gave Chlamy TAG inactive.
For O=C(CN1CCCCC1)Nc1ccccc1NC(=O)CN1CCCCC1 the results were Chlamy TAG inactive.
Screening Cc1ccc(C)c(N2CCN(C(=O)C3CCC3)CC2)c1 returned Chlamy TAG inactive.
For COc1ccc(C(=O)Nc2ccc(S(=O)(=O)Nc3ncccn3)cc2)cc1[N+](=O)[O-] the results were Chlamy TAG inactive.
c1ccc(CN2CCC(NC3C4CC5CC(C4)CC3C5)CC2)cc1 (configuration not stated) was read as Chlamy TAG inactive.
For O=S(=O)(NC1CC2CCC1C2)c1ccc(F)cc1 (configuration not stated) the results were Chlamy TAG inactive.
Screening COc1ccc(OC)c(NC(=O)Cc2ccc(F)cc2)c1 returned Chlamy TAG inactive.
CCN(CC)C(=O)c1sc2nc3c(cc2c1N)CCC3 was read as Chlamy TAG inactive.
Screening CCOc1cc(CN2CCN(c3ccc(F)cc3)CC2)ccc1OC returned Chlamy TAG inactive.
`O=C(Nc1cccc(O)c1)c1ncn[nH]1` gave Chlamy TAG inactive.
For C1CCCN(C2CCN(C3CC4CCC3C4)CC2)CC1 (configuration not stated) the results were Chlamy TAG inactive.
`Clc1ccc(OCCn2ccnc2)c(Cl)c1` gave Chlamy TAG inactive.
Screening O=[N+]([O-])c1ccc(OCc2ccccc2)cc1 returned Chlamy TAG inactive.
For COc1ccc(CC(=O)Nc2cccc([N+](=O)[O-])c2C)cc1 the results were Chlamy TAG inactive.
For Cc1cccc(N2CCN(C(=O)C3CCN(CC(C)C)CC3)CC2)c1C the results were Chlamy TAG inactive.
`OC(COc1ccccc1Br)CN1CCCCC1` (configuration not stated) gave Chlamy TAG active.
Screening Cc1ccc(Cn2cnc3sc4c(c3c2=O)CCC4)c(C)c1 returned Chlamy TAG inactive.
`COc1cccc(NC(=O)c2ccccc2C(=O)Nc2cccc(OC)c2)c1` gave Chlamy TAG inactive.
`CCOc1cc(C=O)cc(Cl)c1OCc1ccc([N+](=O)[O-])cc1` gave Chlamy TAG inactive.
For O=C(Nc1ccc(Cc2ccncc2)cc1)c1ccc([N+](=O)[O-])cc1Cl the results were Chlamy TAG active.
Screening Cc1nc2ccc(NC(=O)Nc3ccc(N(C)C)cc3)cc2nc1C returned Chlamy TAG inactive.
`O=C(O)CN1C(=O)c2ccc(Oc3ccc(Br)cc3)cc2C1=O` gave Chlamy TAG inactive.
Screening O=C(NCCc1ccccc1)c1ccccc1Br returned Chlamy TAG inactive.
C1=CC2CC1CC2CN1CCN(Cc2ccccn2)CC1 (configuration not stated) was read as Chlamy TAG inactive.
`O=S(=O)(c1ccc(F)cc1)N1CCN(C2CCCC2)CC1` gave Chlamy TAG inactive.
For Brc1cccc(OCCCCN2CCCC2)c1 the results were Chlamy TAG inactive.
For O=C(Cc1ccc(Cl)cc1)Nc1ccc(S(=O)(=O)Nc2nccs2)cc1 the results were Chlamy TAG inactive.
Cc1ccc(C(C)C)cc1OCCOCCN1CCOCC1 was read as Chlamy TAG active.
O=C1c2ccc(Oc3ccc4c(c3)C(=O)N(c3nccs3)C4=O)cc2C(=O)N1c1nccs1 was read as Chlamy TAG inactive.
CC(C)C(=O)Nc1ccc(NC(=O)c2ccccc2[N+](=O)[O-])cc1 was read as Chlamy TAG inactive.
For CCCCN(C)C1CCN(Cc2ccccc2)CC1 the results were Chlamy TAG inactive.
Screening CCC(Sc1cccs1)C(=O)NC(C)c1ccccc1 (configuration not stated) returned Chlamy TAG inactive.
COc1ccc(S(=O)(=O)N(CC(=O)Nc2ccccc2F)c2cc(C)cc(C)c2)cc1OC was read as Chlamy TAG inactive.
`Cc1ccc(C(=O)Nc2nccs2)cc1Br` gave Chlamy TAG inactive.
C=CCn1c(=O)c(C(=O)NCc2ccccc2F)c(O)c2ccccc21 was read as Chlamy TAG inactive.
`CC(C(=O)NC1CCCCCC1)N(c1ccccc1)S(C)(=O)=O` (configuration not stated) gave Chlamy TAG inactive.
Screening COc1ccc(Cl)cc1NC(=O)C(C)(C)Oc1ccc(Cl)cc1 returned Chlamy TAG inactive.
Screening CCN1CCN(Cc2ccc(N(CC)CC)cc2)CC1 returned Chlamy TAG active.
For CN1CCN(Cc2cccc(Oc3ccccc3)c2)CC1 the results were Chlamy TAG active.
Screening COc1ccc(CN2CCN(C/C=C/c3ccccc3)CC2)cc1 returned Chlamy TAG active.
For Fc1ccccc1N1CCN(C2Cc3ccccc3C2)CC1 the results were Chlamy TAG inactive.
Screening CC(C)NC(=O)c1ccccc1NC(=O)c1ccc(Br)cc1 returned Chlamy TAG active.
`COc1cc(C)c(CN2CCCN(C)CC2)cc1C` gave Chlamy TAG active.

Screening results from PubChem BioAssay.
